Laboratory results published in PubChem BioAssay (NCATS).
Results filed as inconclusive are left out. A call without a number means that no potency is given here. Activity calls are given as the source filed them. Unless noted, calls follow the shape of the full dose curve.

Experiments:
[1] = qHTS for Inhibitors of the Functional Ribonucleoprotein Complex (vRNP) of Lassa (LASV) Arenavirus: LASV Primary Screen - GLuc reporter signal (AID 1347082; calls by dose curve; tested in HEK293 reporter line; also: series mostly up to about 57 µM; nearly all actives have a fitted effect of over 60% in size)
[2] = qHTS for Inhibitors of the Functional Ribonucleoprotein Complex (vRNP) of Lymphocytic Choriomeningitis Arenaviruses (LCMV): Viability assay - alamar blue signal for LCMV Primary Screen (AID 1347085; calls by dose curve; tested in HEK293 reporter line; also: nearly all actives have a fitted effect of over 80% in size; also: potency is read from the fitted curve at half-maximal effect)
[3] = target: Nucleoprotein (Lymphocytic choriomeningitis virus (strain Armstrong)) (UniProt P09992); experiment: qHTS for Inhibitors of the Functional Ribonucleoprotein Complex (vRNP) of Lymphocytic Choriomeningitis Arenaviruses (LCMV): LCMV Primary Screen - GLuc reporter signal (AID 1347086); also: series mostly up to about 57 µM; nearly all actives have a fitted effect of over 70% in size
Chain of Nucleoprotein (Lymphocytic choriomeningitis virus (strain Armstrong)) (P09992 whole entry, looked up): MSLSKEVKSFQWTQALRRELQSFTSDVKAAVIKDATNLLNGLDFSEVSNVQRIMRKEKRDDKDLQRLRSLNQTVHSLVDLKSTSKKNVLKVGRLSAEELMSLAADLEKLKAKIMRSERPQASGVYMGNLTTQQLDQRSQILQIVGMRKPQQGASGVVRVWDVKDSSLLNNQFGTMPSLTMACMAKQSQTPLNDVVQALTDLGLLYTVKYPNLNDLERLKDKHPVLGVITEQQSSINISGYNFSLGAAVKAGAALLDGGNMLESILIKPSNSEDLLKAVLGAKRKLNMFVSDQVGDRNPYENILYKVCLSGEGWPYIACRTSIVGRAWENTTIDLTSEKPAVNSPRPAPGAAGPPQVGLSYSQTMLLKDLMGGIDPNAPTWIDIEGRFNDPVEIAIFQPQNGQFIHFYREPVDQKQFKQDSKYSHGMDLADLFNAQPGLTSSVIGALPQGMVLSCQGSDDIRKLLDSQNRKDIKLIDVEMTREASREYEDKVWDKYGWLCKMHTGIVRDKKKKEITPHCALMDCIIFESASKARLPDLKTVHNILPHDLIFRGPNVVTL

Structure (SMILES) | Potency [1] | Potency [2] | Potency [3]
C[C@H](NC(=O)C(C#N)=Cc1cccc(Br)n1)c1ccccc1 | inactive | inactive | inactive
CCS(=O)(=O)N1CC(CC#N)(n2cc(-c3ncnc4[nH]ccc34)cn2)C1 | inactive | inactive | inactive
OCC1OC(n2cnc3c(NCc4ccccc4O)ncnc32)C(O)C1O (centres undefined) | inactive | 4.47 µM (active) | 
COc1cc2c(cc1OC)[C@@H]1Cc3ccc(OC)c(OC)c3CN1CC2 | inactive | inactive | inactive
C[C@]12CC[C@@H]3c4ccc(O)cc4CC[C@H]3[C@H]1C[C@@H](O)[C@H]2O | inactive | 9.68 µM (active) | 
Nc1ncn([C@@H]2O[C@H](CO)[C@@H](O)[C@@H]2O)c(=O)n1 | inactive | inactive | inactive
C=CCc1ccc(O)c(-c2ccc(O)c(CC=C)c2)c1 | inactive | inactive | inactive
CC=CC(C)=CC(C)C(=O)CC(O)CC1CC(=O)NC(=O)C1 (centres undefined) | inactive | inactive | inactive
Cc1ccc([C@@H]2O[C@H](CO)[C@@H](O)[C@H](O)[C@@H]2O)cc1Cc1ccc(-c2ccc(F)cc2)s1 | inactive | 34.3 µM (active) | 
COc1cc2c(cc1OC)C(C)N(Cc1ccc3c(c1)OCO3)CC2 (centres undefined) | inactive | inactive | inactive
C=C1CCC2C(C)(C)[C@H](O)CC[C@@]2(C)[C@@H]1COc1cc(=O)oc2ccccc12 (some centres undefined) | inactive | inactive | inactive
OC1c2ccccc2N=C2CCCN21 (centres undefined) | inactive | inactive | 
CC=C(C(=CC)c1ccc(O)cc1)c1ccc(O)cc1 | inactive | 2.43 µM (active) | 
